Only some compounds are listed: those with a hit (about 7.6% of all), similar ones and a draw of the others.
ELG1 repair inh: ELG1-dependent DNA repair inhibition; AID 504467; HEK293T ELG1-luciferase reporter, luminescence, 16 h; DNA damage induced by 5-fluorouridine; Potency, µM (titrated, usually from 46.1 µM), for inactives: at the highest dose activity change, negative = inhibition, most hits filed as inhibitors; 2.3% of 330,000 active; also: potency is read from the fitted curve at half-maximal effect; % is scaled to controls: 0 for no effect and ±100 for the full control effect; nearly all actives have a fitted effect of over 55% in size
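5-Fluorouridine DNA damage + compound/DMSO, 2,000 cells/well, 16 h, 37 °C/5% CO2. ONE-Glo, 30 min RT, luminescence. Readout = decrease in reporter signal.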
p53 reactivator: mutant p53 re-activation in reporter cells; H1299 p53-A138V BP100-luciferase reporter, luminescence, 24 h; Potency, µM (highest dose often 92.2 µM), inactives show at the highest dose activity change, positive = activation, actives largely listed as activators; 0.063% of 320,000 active; AID 504706; also: potency is read from the fitted curve at half-maximal effect; % of control where 0% means no effect; nearly all actives have a fitted effect of over 45% in size
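H1299 (p53-null), stable ts p53-A138V + BP100-Luc; 1000 cells/well, Opti-MEM/10% FBS; cpd 4 pt, 1:5; 24 h, 37 deg C, 5% CO2; detection reagent 10 min RT; luminescence.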
VP16 counter: inhibits Gal4-VP16 luciferase reporter, ROR gamma counter-screen; Drosophila S2 Gal4-VP16 UAS-luciferase, luminescence, 20 h; Potency, µM (titrated, usually from 53.6 µM), inactives show top-dose activity, negative = inhibition, hits mostly inhibitors; 3.5% of 310,000 active;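 also: Gal4-VP16 expression switched on by copper sulfate through the metallothionein promoter; potency is read from the fitted curve at half-maximal effect; % is scaled to controls: 0 for no effect and ±100 for the full control effect; nearly all actives have a fitted effect of over 50% in size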
RORgamma inh: inhibitors of mouse ROR gamma transcriptional activity. Potency, µM (series often up to 53.6 µM), without a hit: at the highest dose activity change, negative = inhibition, most hits filed as inhibitors. Drosophila S2 Gal4-RORgamma UAS-luciferase reporter, 20 h. 5.4% of 310,000 active. P51450. AID 2551; also: potency is read from the fitted curve at half-maximal effect; % is scaled to controls: 0 for no effect and ±100 for the full control effect; nearly all actives have a fitted effect of over 60% in size
Target sequence (P51450 whole entry, looked up, the tested form may be a part): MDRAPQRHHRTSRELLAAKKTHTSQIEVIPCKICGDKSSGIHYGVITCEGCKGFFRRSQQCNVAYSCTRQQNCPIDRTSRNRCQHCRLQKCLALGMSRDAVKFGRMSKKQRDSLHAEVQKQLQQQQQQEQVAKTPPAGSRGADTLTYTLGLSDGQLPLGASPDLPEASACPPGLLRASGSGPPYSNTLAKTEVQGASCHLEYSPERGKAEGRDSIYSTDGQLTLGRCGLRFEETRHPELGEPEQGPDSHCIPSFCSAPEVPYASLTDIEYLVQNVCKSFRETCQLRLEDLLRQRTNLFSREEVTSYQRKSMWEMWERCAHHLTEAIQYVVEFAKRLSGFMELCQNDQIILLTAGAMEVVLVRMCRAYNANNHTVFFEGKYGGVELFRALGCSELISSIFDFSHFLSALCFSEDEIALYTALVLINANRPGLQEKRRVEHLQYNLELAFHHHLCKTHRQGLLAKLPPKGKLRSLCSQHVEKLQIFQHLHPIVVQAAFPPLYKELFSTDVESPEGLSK
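Stable Schneider cell line, Gal4 DNA-binding domain fused to ROR gamma, UAS-luciferase. Cmpd 1 hr RT → CuSO4 700 uM final → 20 hr RT → luciferase reagent 10 min → luminescence.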
BRCA1 expr up: BRCA1 expression activation; 1.1% of 380,000 active; MCF7-BRCA1-FFLuc reporter, luminescence, 48 h; response scale: scaled: vehicle 0%, 10 µM genistein 100%; Potency, µM (doses to about 46.1 µM), for inactives: top-dose activation, actives largely listed as activators; also: potency is read from the fitted curve at half-maximal effect; nearly all actives have a fitted effect of over 80% in size
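Using MCF7 cells harboring a BRCA1 firefly luciferase reporter, plated 2 h before compound pinning, the screen measured luminescence after 48 h incubation. Responses were normalized to DMSO and 10 microM genistein, then fitted for concentration-effect.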
Giardia kill: kills Giardia lamblia | Giardia lamblia trophozoite viability | activity change, % at 7.66 µM, hits read low | 0.15% of 340,000 active; in the data active = activity change below about -80%; inconclusive = between about -30% and that limit;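 also: parasites exposed to compound for two days anaerobically before the ATP read; % is scaled to controls: 0 for no effect and ±100 for the full control effect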
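Trophozoite viability was measured as ATP-dependent luminescence, read 15-30 min after reagent addition. Before that, parasites at 100 cells/well were exposed to compounds for 48 h, anaerobically, at 37 deg C.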
Active calls of the source: *; ? = inconclusive; nt = not tested or not shown; [ ] = dose if it differs, or a comment. Unless noted, calls follow the shape of the dose curve; as a rule, active = well fitted curve in the direction sought with a large enough effect; inconclusive = small, poorly fitted or top-dose-only effect, or another doubt; inactive = no such curve, though single readings can be large; an effect the other way counts as inactive or inconclusive.

SMILES	ELG1 repair inh	p53 reactivator	VP16 counter	RORgamma inh	BRCA1 expr up	Giardia kill
COc1ccc(-c2ccc3ccccc3n2)cc1OC	?	19%	7%	-22%	?	-10
CC1=CC(C)(C)N=C(Nc2ccc(C)cc2)S1	?	?	-2%	?	13µM*	-17
CN(Cc1cn(Cc2ccccc2)nc1-c1ccc2c(c1)OCO2)Cc1nccn1C	-10%	-3%	2%	13µM*	5%	-5
Cc1c(C)c2ccc(OCC(=O)c3ccccc3)cc2oc1=O	?	11%	7%	-1%	6.3µM*	11
CCC(C)c1ccc(NC(=O)c2ccco2)cc1 (centres undefined)	?	nt	7.9µM*	20µM*	0%	?
COc1ccc(N2C(=O)CC(Sc3nc(C)cc(C)n3)C2=O)cc1OC (centres undefined)	2%	12%	?	-3%[1.91 µM]	0%	-5
COc1ccc(-c2csc(NC(=O)c3cc(=O)c4ccccc4o3)n2)cc1OC	?	0%	-6%	2%	10%	-19
CC(=O)c1ccc(N2CCN(C(=O)Nc3ccc(C)cc3)CC2)cc1	?	-3%	-3%	7%	-27%	1
O=C(Nc1ccc(S(=O)(=O)N2CCCC2)cc1)c1ccc(CN2CCc3ccccc3C2)cc1	-16%	4%	1.4µM*	5.6µM*	-70%	-9
O=C(Cc1ccccc1)n1nc(-c2ccco2)nc1SCc1ccccc1	?	14%	16%	?	11µM*	3
CCCc1ccc(C(C)NC(=S)NCc2ccc(F)cc2)cc1 (centres undefined)	?	-4%	3.2µM*	0.63µM*	-37%	-22
O=C(NCc1ccco1)c1nc2c(nnn2Cc2ccccc2Cl)c(=O)[nH]1	21µM*	?	7.9µM*	14µM*	-104%	-7
O=C(Nc1ccccc1)Nc1ccc(-n2ccc(C(F)(F)F)n2)cc1	?	?	-5%	23%	3.5µM*	12
CC1(C)CC2CC(C)(CN2C(=S)Nc2ccccc2)C1 (centres undefined)	-2%	-1%	-26%	?	-23%	-8
CSc1ccc(CN(C)C(=O)C23CC4CC(CC(Cl)(C4)C2)C3)cc1	?	-7%	2%	40%	-27%	30
CCNC(=S)NCc1ccc2[nH]c(C)cc2c1	11%	2%	10%	?	31%	-18
Cn1cc(C(=O)c2ccc(Cl)cc2Cl)cc1C(=O)N/N=C(\N)COc1ccccc1	-28%	-8%	1.6µM*	0.71µM*	-22%	5
CCN(CC)CCNC(=O)c1ccc2c(c1)N(Cc1ccccc1)C(=O)c1ccccc1S2=O (centres undefined)	nt	nt	nt	nt	-32%	nt
Cc1cccc(Cc2cnc(NC(=O)c3ccc(C)o3)s2)c1	?	?	?	10µM*	47%	4
C=CCNC(=S)N/N=C/c1ccc(OCc2ccccc2Cl)cc1	?	-2%	1.6µM*	0.79µM*	-1%	13
Cc1ccc(C(C(=O)NCc2ccc(F)cc2)N(CCCO)C(=O)C2COc3ccccc3O2)o1 (centres undefined)	-18%	-2%	-7%	2%	-10%	-1
COc1ccc(C2/C=C\CN(S(=O)(=O)c3ccc(C)cc3)CC(=O)N2Cc2cccc(F)c2)cc1 (centres undefined)	21µM*	0%	4%	17%	-12%	-2
O=C1C=C(N2CCCCC2)c2ccccc2C1=O	nt	nt	nt	nt	-114%	-11
Cc1ccc(-c2nc(NCC3CCCO3)sc2C)cc1 (centres undefined)	?	0%	-10%	11µM*	26%	14
COc1ccc(-c2ccc(NC(=O)c3ccco3)cc2)nn1	?	-6%	nt	nt	?	-93*
SMILES	ELG1 repair inh	p53 reactivator	VP16 counter	RORgamma inh	BRCA1 expr up	Giardia kill
COc1cc(OC)c(-n2cc(-c3ccc(OC)c(OC)c3)[nH]c2=S)cc1Cl	3%	1%	16µM*	7.9µM*	17%	-3
CC(C)(C)c1ccc(C(=O)NCCCN2CCN(CCCNC(=O)c3ccc(C(C)(C)C)cc3)CC2)cc1	?	-34%	13µM*	7.1µM*	-77%	-1
CC(Sc1nc2cc([N+](=O)[O-])ccc2n1-c1cccc(C(F)(F)F)c1)C(=O)NC(N)=O (centres undefined)	1%	-14%	20µM*	13µM*	1%	0
COc1ccccc1/C=C/C(=O)c1ccc(Cl)cc1	?	-1%	-5%	?	-66%	7
Cc1ccc(S(=O)(=O)c2ncccc2[N+](=O)[O-])cc1	?	-15%	5.6µM*	5.6µM*	-85%	?
Cc1ccc(C)c(S(=O)(=O)N2CCCN(C)CC2)c1	16%	-6%	-18%	8%	37%	1
CC12CC3CC(C)(C1)CC(C(=O)NC(=S)N1CCOCC1)(C3)C2	-8%	-3%	2.8µM*	1.1µM*	-2%	3
Cc1ccc(CN(Cc2ccco2)C(=S)Nc2ccccc2C)cc1	-11%	-1%	-72%	?	0%	-12
C/C(=N/NC(=O)C(O)(c1ccccc1)c1ccccc1)c1ccc([N+](=O)[O-])o1	?	6%	?	?	-74%	-90*
O=c1c2ccccc2nc(SCc2cccc(F)c2)n1C1CCCC1	4%	-34%	-5%	18%	-60%	9
Cc1ccn2c(NC(=O)c3cccs3)c(-c3ccccc3)nc2c1	?	-13%	3%	11%	14%	10
Cc1cccc2cc(COC(=O)c3ccco3)c(=O)[nH]c12	7%	4%	2%	-2%[10 µM]	-6%	5
CCNC(=O)NC(=O)C(C)OC(=O)CCS(=O)(=O)c1ccc(C)cc1 (centres undefined)	11%	1%	-3%	0%	0%	1
Cc1cc(C)n2[nH]c(=O)c(N=Nc3cccc(Cl)c3)c2n1	nt	nt	1%	8.9µM*	15%	8
O=[N+]([O-])c1ccc(Cl)c2cccnc12	-22%	2%	-12%	21%	-21%	-7
COc1ccccc1/C=N/NC(=O)c1ccccc1NS(=O)(=O)c1ccc(C)cc1	19%	8%	?	13µM*	1%	-7
C=C(C)C1Cc2c(C)nn(-c3cccc4cccnc34)c2C1 (centres undefined)	?	4%	-27%	14µM*	-7%	5
CCOC(=O)c1cnc2c(C)c(Cl)ccc2c1N1CCN(CC)CC1	?	-69%	-9%	-22%	-5%	22
CCCn1c(NC(=O)c2ccccc2)nc2ccccc21	2%	16%	1.8µM*	0.79µM*	-72%	-23
Nc1ccc(S(=O)(=O)Nc2cccc3cccnc23)cc1	nt	nt	11µM*	4µM*	nt	nt

Assay outcomes from PubChem BioAssay.
